Source: PubChem BioAssay AID602244 (Sanford-Burnham Center for Chemical Genomics, 2012)
The whole screen tested about 360,000 compounds, of which about 1,300 (0.36%) were called active. This is one part of a sample in which actives are shown more often than they occur. No stated cut-off is given here; in the data, active means inhibition above about 34% (passing the limit was not always enough); inactive means the rest.

What follows are molecules tested against C-X-C chemokine receptor type 6 (Homo sapiens) (UniProt O00574) (assay: CXCR6 receptor inhibitors, primary screen, cell-based, beta-arrestin, luminescence, CHO-K1 PathHunter, 1536-well (AID 602244;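 further: antagonist mode with CXCL16 agonist at 10 nM final; 0% = 10 nM CXCL16 with DMSO and 100% = unstimulated wells without agonist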)). Settings: at 20 µM, hits give high values.
C-X-C chemokine receptor type 6 (Homo sapiens), sequence (O00574 whole entry, looked up): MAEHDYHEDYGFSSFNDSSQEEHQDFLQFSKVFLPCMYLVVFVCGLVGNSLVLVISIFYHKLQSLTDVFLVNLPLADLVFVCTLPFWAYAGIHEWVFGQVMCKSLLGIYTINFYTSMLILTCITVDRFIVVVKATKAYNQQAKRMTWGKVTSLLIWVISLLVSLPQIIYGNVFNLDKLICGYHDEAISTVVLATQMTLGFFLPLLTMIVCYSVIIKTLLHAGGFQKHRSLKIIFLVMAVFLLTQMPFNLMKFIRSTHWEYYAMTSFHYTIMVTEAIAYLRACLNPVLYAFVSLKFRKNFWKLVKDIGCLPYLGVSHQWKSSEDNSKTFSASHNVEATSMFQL

inhibition, inactive:
COCCN(C(=S)Nc1cccc(Cl)c1C)C(C)c1ccco1 (stereo not given) 3.3%, CC(Oc1cccc(Cl)c1)C(=O)Nc1ccc(S(=O)(=O)Nc2ncccn2)cc1 (stereo not given) -1.1%, CC(=O)c1ccc(S(=O)(=O)N(C)CCCC(=O)N(C)Cc2ccccc2F)cc1 0.4%, CC(NC(=O)Nc1cccc([N+](=O)[O-])c1)c1ccc2c(c1)OCO2 (stereo not given) 7.9%, CCOC(=O)N1CCC(N2Cc3cccc(C(=O)Nc4ccc(S(=O)(=O)N(CC)CC)cc4)c3C2=O)CC1 -2.9%, CC(=O)Nc1nc(C)c(Cc2ccccc2)c(=O)[nH]1 4.4%, c1ccc(-n2cccc2)c(N2CCCCC2)c1 -7.4%, Cc1cc(C)c(C)c(S(=O)(=O)N[C@@H](C)C(=O)OC(C)C(=O)NC(N)=O)c1C (stereo not given in full) 7%, CC(C)c1ccc(S(=O)(=O)N2CCC3(CC2)OCCO3)cc1 -0.4%, Cc1ccc(N2C(=O)SC(N(CC(=O)O)c3ccc(C)cc3)C2=O)cc1 (stereo not given) 4%, CC1CCN(S(=O)(=O)c2ccc3c(ccn3CC(=O)O)c2)CC1 7.6%, COC(=O)CN1C(=O)[C@H]2[C@@H](/C=C/c3ccccc3)N3C(=O)CN(Cc4ccccc4)C(=O)[C@@]3(Cc3ccccc3)[C@H]2C1=O -9.8%, CC(NC(=O)Cn1cc(C(F)(F)F)cc(Cl)c1=O)c1ccccc1 (stereo not given) -4.9%, CCCCN(CCCC)C(=O)CCS(=O)(=O)c1ccc2c(c1)n(C)c(=O)c(=O)n2C -7.5%, Cc1ccc(/C=N/NC(=O)C(NC(=O)c2ccccc2)c2n[nH]c(=O)c3ccccc23)cc1 (stereo not given) -2.3%, CC[C@@H]1Cc2cc(O)ccc2C2=C1c1ccc(O)cc1C[C@H]2CC -3.2%, Nc1nnc(C2CCCC2)s1 -3.7%, CN(C)S(=O)(=O)c1ccc(Cl)c(NC(=O)COC(=O)CC(NC(N)=O)c2ccc(Cl)cc2)c1 (stereo not given) -0.2%, CC1CCC(C(C)C)C(=O)/C1=C\c1ccc(NC(=O)CCC(=O)O)cc1 (stereo not given) 1%, COc1cccc(NC(=O)Cn2c3ccc(F)cc3c3nc4n(c(=O)c32)CCS4)c1 4.8%, CCCNC(=O)C1(C)CCCN(C(=O)c2oc3ccccc3c2C)C1 (stereo not given) 6.5%, CCC(=O)Nc1c(S(=O)(=O)c2ccccc2)c2nc3ccccc3nc2n1Cc1ccccc1 -4.6%, Cc1cc(OCCOc2cccc3cccnc23)c(C)cc1Cl -1.8%, CCCCc1ccc(S(=O)(=O)NC(=O)C2(C)CCN2C(=O)c2ccccc2)cc1 (stereo not given) 7.2%, O=C(CCS(=O)(=O)c1ccccc1)Nc1nc2c(s1)CCCC2 -0.7%, O=C(COc1nsnc1N1CCOCC1)Nc1ccccc1Cl -3.6%, Cc1ccc(N=Cc2c(O)n(-c3nccs3)c(=O)c3ccccc23)c(C)c1 4.8%, CC(=O)Nc1ccc(S(=O)(=O)NCC2CCC(C(=O)NCCc3ccccc3)CC2)cc1 (stereo not given) 6.1%, Cc1cccc(NC(=O)Cn2cc(C(=O)c3ccco3)c3ccccc32)c1 4.5%, O=C1CCCN1C(=O)COc1ccc([N+](=O)[O-])cc1 -0.7%, CSCCC(NC(=O)COc1ccccc1)C(=O)OCc1ccc(Cl)cc1 (stereo not given) 2.7%, O=C(NCc1ccccc1)C1=C[C@@H](C2CCCCC2)C[C@@H](OCc2ccc(CO)cc2)O1 6.4%, CCc1nc2c(OCCOc3ccccc3)cccn2c1N(C)C(=O)c1ccccc1F 4.8%, CCOc1ccc(CN2CCC(n3nccc3NC(=O)C3CC3)CC2)cc1CO 3.8%, O=C1CCC(=O)N1CCC(=O)N(C(=O)NC1CCCCC1)C1CCCCC1 0%, Cc1cc(F)ccc1NC(=S)NCCc1ccccc1 -0.7%, CC1CCN(CCCNC(=O)CN2C(=O)CSc3ccc(S(=O)(=O)N4CCCCC4)cc32)CC1 2%, O=C(CNc1ccccc1N1CCCC1=O)Nc1cc(Cl)ccc1-n1cncn1 -1%, O=C(Nc1ccccc1C(=O)N1CCCCCC1)c1ccccc1Cl 10.2%, CCCNC(=O)C1(C)CCN(C(=O)c2cc(F)ccc2C)C1 (stereo not given) 0.9%, CCCCc1nc2ccccc2c(NC(=O)CN2CCN(C)CC2)c1CCC 2.4%, Cc1c(NC(=O)C(C)Oc2cccc(Cl)c2)c(=O)n(-c2ccccc2)n1C (stereo not given) -5%, CC1(C)OC(=O)C2=C(C[C@@H](C3CCCCC3)O[C@@H]2c2ccc(Cl)cc2)O1 8.1%, O=C1c2ccccc2NC(c2ccccc2O)N1NS(=O)(=O)c1ccccc1 (stereo not given) -0.7%, CC(=O)N1CCc2c(sc(NC(=O)CCS(=O)(=O)c3ccc(C)cc3)c2C(N)=O)C1 8.6%

inhibition, active:
O=C(Nc1ccccc1Cl)/C(Cl)=C(\Cl)S(=O)c1ccccc1 (stereo not given) 93.1%, COc1cccc2sc(N(CCCN(C)C)C(=O)CCS(=O)(=O)c3ccccc3)nc12 44.2%, Cc1cc(C)nc(S/C=C/C(=O)c2ccccc2)n1 46.1%, O=c1ccc2c(-c3ccccc3S(=O)(=O)O)c3ccc(O)c(O)c3oc-2c1O 47.9%, O=C(NC1=CC(=O)c2ccccc2C1=O)c1ccccc1 71.6%, O=C1C=CC(=O)N1c1ccc(N2CCCCC2)cc1 74.7%, Cc1cccc(NC(=O)c2nc(S(=O)(=O)Cc3ccccc3)ncc2Cl)c1 64.6%, O=C(Nc1ccccc1)c1nnsc1S(=O)(=O)c1ccc(Cl)cc1 96.4%, CCC(=O)OCCNc1nc(-c2ccccc2)nc2ccccc12 40.8%, Cc1ccc(/C=N/NC(=O)C2=NNC(c3ccccc3)(c3ccccc3)C2)c(O)c1 49.2%
